Assay outcomes (PubChem BioAssay)
The list is not random: actives were taken first. Their share in the collection is about 0.4%.
Rac1 wt GTP bind: alters GTP binding to wildtype human Rac1 | GTP binding activity (% of control), % at 10 µM | GST-Rac1 beads, fluorescent GTP binding, flow cytometry; actives lie on both sides; 0 = cold GTP competed, 100 = untreated | 190,000 tested, 0.27% active | P63000;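 active means GTP binding activity at least 20 points away from the 100% control level, either lower or higher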
Rab2 wt GTP: changes GTP binding to wildtype dog Rab2A, up or down; P61105; GST-Rab2 wt beads, Bodipy-GTP binding, flow cytometry; GTP binding activity, % at 10 µM; 190,000 tested, 0.19% active; AID 760;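 active means GTP binding activity at least 20 points away from 100%, either lowered or raised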
Rac1 act GTP bind: alters GTP binding to activated mutant human Rac1; P63000; GST-Rac1 activated beads, fluorescent GTP binding, flow cytometry; actives lie on both sides; 100% means binding = to untreated wells; percent activity (GTP binding), % at 10 µM; 190,000 tested, 0.11% active; AID 764;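 active means GTP binding at least 20 percentage points away from the 100% baseline, in either direction, so actives lie on both sides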
Rab7 wt modul: alters GTP binding to wildtype dog Rab7 | AID 758 | GST-Rab7 beads, fluorescent GTP binding, flow cytometry; actives lie on both sides; untreated = 100%, excess cold GTP = 0% | 190,000 tested, 0.055% active | GTP binding activity (percent of control), % at 10 µM;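 active means fluorescent GTP binding to Rab7 beads changed by at least 20 points from the 100% baseline, either direction, mostly lower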;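 further: median green fluorescence of bound Bodipy-FL-GTP per Rab7 bead population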
Cdc42 wt GTP: human Cdc42 wildtype GTP binding change, either direction | P60953 | GST-Cdc42 beads, Bodipy-GTP binding, flow cytometry; actives lie on both sides | percent activity (GTP binding), % at 10 µM | 190,000 tested, 0.2% active | AID 761;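 active means percent activity GTP binding at least 20 points away from the 100% baseline, either down as inhibitor or up as activator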;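 further: median bead fluorescence of bound Bodipy-FL-GTP at 100 nM; below 100% means less GTP binding so inhibitor and above means activator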
Target sequence (P60953 whole entry, looked up): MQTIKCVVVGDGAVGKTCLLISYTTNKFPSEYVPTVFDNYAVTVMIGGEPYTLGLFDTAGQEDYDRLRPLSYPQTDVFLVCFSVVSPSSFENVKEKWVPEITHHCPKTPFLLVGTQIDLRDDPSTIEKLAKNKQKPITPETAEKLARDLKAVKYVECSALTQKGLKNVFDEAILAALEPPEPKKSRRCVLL
HRas wt GTP bind: changes GTP binding to wildtype human HRas; P01112; GST-Ras wt beads, Bodipy-FL-GTP binding, flow cytometry; actives lie on both sides; GTP binding activity, % at 10 µM; 190,000 tested, 0.14% active;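 active means GTP binding activity at least 20% away from the 100% baseline, either lowered as inhibitor or raised as activator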
Target sequence (P01112 whole entry, looked up): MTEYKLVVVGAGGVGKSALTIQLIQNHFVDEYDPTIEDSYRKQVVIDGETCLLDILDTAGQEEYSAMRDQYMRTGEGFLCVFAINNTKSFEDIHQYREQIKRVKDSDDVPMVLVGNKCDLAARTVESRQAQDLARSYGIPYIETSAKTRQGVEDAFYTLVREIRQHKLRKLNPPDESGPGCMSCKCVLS
Of the large screens only hits and unclear results are named; the others gave an inactive call; [ ] = another dose, or the depositor's remark.

C=CCn1c(O)c(N=NC(=O)c2ccccc2NS(=O)(=O)c2cccs2)c2ccccc21	none
Cc1ccc(Cc2cnc(NC(=O)/C(C#N)=C/c3ccc(-c4ccc([N+](=O)[O-])cc4)o3)s2)cc1	Rab7 wt modul 79
COc1cc2[nH]c(=S)nc(NCc3cccs3)c2cc1OC	Rac1 wt GTP bind 60, Rab2 wt GTP 66, Cdc42 wt GTP 61, HRas wt GTP bind 63
Cc1nn(CCc2nn[nH]n2)c2nc(-c3ccc(C4CCCCC4)cc3)cc(C(F)(F)F)c12	Rac1 wt GTP bind 79, Rac1 act GTP bind 78, Cdc42 wt GTP 77
CC(=O)C1=C(O)C=C(c2ccco2)CC1c1ccco1 (configuration not stated)	none
CC1CC1c1ccc(/C=C(\C#N)C(=O)Nc2cccc(Cl)c2Cl)o1 (configuration not stated)	none
O=C(CN1C(=O)S/C(=C/c2cccnc2)C1=O)N1CCOCC1	Rab2 wt GTP 70.0, HRas wt GTP bind 78.0
O=C(COC(=O)CNC(=O)C1CCCCC1)Nc1ccc(Cl)cc1F	none
O=C(Nc1cccc(Cl)c1)Nc1ccnc(-c2cccnc2)n1	Rac1 wt GTP bind 77, Rab2 wt GTP 67, Cdc42 wt GTP 64, HRas wt GTP bind 67
COc1ccc(OC)c(C(C(=O)NCc2ccco2)N(C(=O)Cn2nnc3ccccc32)C2CC2)c1 (configuration not stated)	Rac1 wt GTP bind 130[activator], Rab2 wt GTP 121[activator], Cdc42 wt GTP 126[activator], HRas wt GTP bind 121[activator]
Cc1ccc(N=Nc2c(N)[nH]n3c(=O)c4c(nc23)CCCC4)cc1	Rac1 wt GTP bind 75
NC(=S)N/N=C/c1ccccc1OCCSc1ccc(Cl)cc1	none
CSc1nnc(C)c(/C=C/Nc2ccc(F)cc2)n1	none
Cn1c(=O)c2c(nc(N3CCc4ccccc4C3)n2C)n(C)c1=O	Rac1 wt GTP bind 69, Cdc42 wt GTP 80
COc1cc2[nH]c(=O)n(C3CCCCC3)c(=O)c2cc1OC	none
CC(Sc1nnc(NC2CCCCC2)s1)C(=O)Nc1ccc2c(c1)C(=O)c1ccccc1C2=O (configuration not stated)	Rac1 wt GTP bind 75.0, Rab2 wt GTP 77.0
COc1ccccc1CC(=O)NCCc1ccc(S(N)(=O)=O)cc1	none
COc1ccc(-c2nnc3ccc(SCC(=O)Nc4cc(C)on4)nn23)cc1OC	none
COc1ccc2nc(SCC(=O)Nc3ccc4c(c3)OCCO4)[nH]c2c1	none
COc1ccccc1Nc1nc(N)nc(CN2CC(C)CC(C)C2)n1 (configuration not stated)	none
CCOC(=O)c1nc(NCc2cccnc2)c2ccccc2n1	none
Nc1nc2nc(-c3cccs3)cc(C(F)(F)F)n2n1	none
O=C(CCc1nc2ccccc2[nH]c1=O)OCC(=O)N1CCc2ccccc21	Rac1 wt GTP bind 130[activator]
NC(=O)c1c(NC(=O)c2ccncc2)sc2c1CCCC2	none
CCN(CC)CCCNCC(=O)Nc1ccc2c(c1)CCC2	none
O=c1c2ccccc2nc2c3ccccc3c(NCCO)nn12	Rac1 wt GTP bind 63.0, Rab2 wt GTP 62.0, Rac1 act GTP bind 78.0, Cdc42 wt GTP 58.0, HRas wt GTP bind 62.0
COc1ccc(NC(=S)N2CCNC(=O)C2CC(=O)Nc2cccc(Cl)c2C)cc1 (configuration not stated)	none
CCCCN(C)C(=S)Nc1ccc(Oc2ccccc2)cc1	none
CS(=O)(=O)Nc1ccc(C(=O)NCCSCc2c(F)cccc2Cl)cc1	none
C/C(=N\Nc1cc(C)nc(-c2ccccc2)n1)c1cccc([N+](=O)[O-])c1	Rac1 wt GTP bind 73.0
CCC(=O)c1ccc(OCC(=O)O)c(OC)c1	Rac1 wt GTP bind 122[activator]
COc1ccc(NC(=O)C(NC(=O)c2ccc(=O)[nH]c2)c2ccc(C)cc2)cc1 (configuration not stated)	none
Cc1cc(-c2n[nH]c(=S)n2/N=C/c2ccc(Cl)c([N+](=O)[O-])c2)n[nH]1	none
COc1ccc(CN2C(=O)/C(=C/c3ccc(-c4ccc(Cl)c(C(=O)O)c4)o3)SC2=S)cc1	Rac1 wt GTP bind 76, Rab2 wt GTP 79, Rac1 act GTP bind 76, Cdc42 wt GTP 75, HRas wt GTP bind 73
COc1cc2ncnc(NCc3cccs3)c2cc1OC	none
CCNC(=O)c1cc2c(=O)n3cccc(C)c3nc2n(CCc2ccccc2)c1=N	Rab2 wt GTP 72, Cdc42 wt GTP 71, HRas wt GTP bind 71
O=C1CC(c2ccc(F)cc2)Sc2ccccc2N1 (configuration not stated)	Rac1 wt GTP bind 129[activator]
O=C(CNC(=O)Cc1ccccc1)N=Nc1c(O)n(Cc2ccc3c(c2)OCO3)c2ccccc12	Rac1 wt GTP bind 78, Rab2 wt GTP 78
COc1ccc(NC(=O)CSc2ccc3nnc(-c4cccnc4)n3n2)c(OC)c1	Rac1 wt GTP bind 79
COc1cc(SC#N)ccc1N=Cc1c(C)[nH]n(-c2ccc(C)c(C)c2)c1=O	Rac1 wt GTP bind 78.0, Rab2 wt GTP 79.0
CCN(CC(=O)Nc1cccc(C(C)=O)c1)S(=O)(=O)c1ccccc1	none
COc1ccc(-c2nnc(S/C(=C/c3ccc(Cl)cc3)C(=O)O)o2)cc1	Rab2 wt GTP 75, Rac1 act GTP bind 73, Cdc42 wt GTP 74
Cc1ccc(-c2csc3nc(C)n(N)c(=O)c23)cc1	none
CCN1C(c2ccccc2)=C(c2ccccc2)S/C1=C/C=C1\SC(=S)N(C)C1=O	Rac1 wt GTP bind 71, Rab2 wt GTP 71, Rac1 act GTP bind 69, Rab7 wt modul 72, Cdc42 wt GTP 67, HRas wt GTP bind 66
O=c1c2ccccc2nc2ccc(NCc3ccco3)nn12	Rab2 wt GTP 79
O=C(O)c1ccccc1C(=O)NNc1cccc(Cl)n1	none
CCOc1ccccc1NC(=O)CSc1nnc2ccc(-c3ccncc3)nn12	none
O=C(O)c1ccc(NC(=S)NC2CCCCC2)cc1	none
COCCn1c(N)c(C(=O)Nc2sc3c(c2C(=O)OC)CCCC3)c2nc3ccccc3nc21	Rac1 wt GTP bind 77, Rab2 wt GTP 69, Cdc42 wt GTP 63, HRas wt GTP bind 63
COc1ccc2[nH]c3nc(SCC(=O)Nc4ccc5c(c4)OCO5)nnc3c2c1	Rab2 wt GTP 72.0, Cdc42 wt GTP 74.0, HRas wt GTP bind 74.0
N#CC(C#N)=C1C=CC=CN1/C(=C\c1ccccc1Cl)C(=O)c1ccccc1	Cdc42 wt GTP 78
CC1Cc2ccccc2N1C(=O)Cn1c(=O)oc2cc(S(=O)(=O)N3CCCCC3)ccc21 (configuration not stated)	none
N#C/C(=C\c1ccco1)c1nc2ccccc2s1	none
